About 83,000 compounds went through this panel and 20% of them were active in at least one assay; those are over-represented in the sample as a whole.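 How to read the values: 0–100, growth inhibition (40 = 60% inhibited); 0, no net growth; -100 to 0, cell death (-40 = 40% of starting cells died; -100 = all dead).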 The source made the active and inactive calls. The calls were made as follows: active = growth percent below 10; inactive = the rest.
Key:
Experiment in all cases: NCI-60 one-dose screen, 48 h (100 = growth as untreated, 0 = no growth, -100 = all killed)
Details in all cases: 10 µM unless noted
SR leukemia = tested on: SR leukemia
RPMI-8226 leukemia = tested on: RPMI-8226 leukemia
OVCAR-8 ovarian = tested on: OVCAR-8 ovarian
OVCAR-5 ovarian = tested on: OVCAR-5 ovarian
OVCAR-4 ovarian = tested on: OVCAR-4 ovarian
SK-OV-3 ovarian = tested on: SK-OV-3 ovarian
IGROV1 ovarian = tested on: IGROV1 ovarian
OVCAR-3 ovarian = tested on: OVCAR-3 ovarian
HS 578T breast = tested on: HS 578T breast
NCI/ADR-RES ovarian = tested on: NCI/ADR-RES ovarian

Measured: growth

c1ccc2c(Nc3cccc4ccccc34)cccc2c1
inactive: SR leukemia 31.6% | RPMI-8226 leukemia 68.3% | OVCAR-8 ovarian 65.7% | OVCAR-5 ovarian 103% | OVCAR-4 ovarian 86% | SK-OV-3 ovarian 59.5% | IGROV1 ovarian 56.8% | OVCAR-3 ovarian 43.8% | HS 578T breast 62.6% | NCI/ADR-RES ovarian 29.8%

COc1ccc(C(=O)c2sc3nc(-c4ccccc4OC)ccc3c2N)cc1OC
inactive: SR leukemia 21.6% | RPMI-8226 leukemia 19.7% | OVCAR-8 ovarian 43.2% | OVCAR-5 ovarian 89.8% | OVCAR-4 ovarian 61.5% | SK-OV-3 ovarian 107% | IGROV1 ovarian 57.5% | OVCAR-3 ovarian 68.9% | HS 578T breast 55.6% | NCI/ADR-RES ovarian 33.1%

Cc1nc2sc(C(=O)Nc3cccc4c3OCCO4)c(N)c2cc1C(C)O (stereo not given)
active: SK-OV-3 ovarian -11.4% | OVCAR-3 ovarian 7.73%
inactive: SR leukemia 26.4% | RPMI-8226 leukemia 26.5% | OVCAR-8 ovarian 49.5% | OVCAR-5 ovarian 73.7% | OVCAR-4 ovarian 69.4% | IGROV1 ovarian 49% | HS 578T breast 33.5% | NCI/ADR-RES ovarian 31%

CS(CCCCN=C=S)=NC(=O)c1c(F)c(F)c(F)c(F)c1F (stereo not given)
active: SR leukemia 2.68%
inactive: RPMI-8226 leukemia 10.3% | OVCAR-8 ovarian 91.9% | OVCAR-5 ovarian 109% | OVCAR-4 ovarian 74.4% | SK-OV-3 ovarian 91.7% | IGROV1 ovarian 76.8% | OVCAR-3 ovarian 57.3% | HS 578T breast 90.8% | NCI/ADR-RES ovarian 97.3%

COc1ccc(/C=C/C(=O)c2ccc(NC(=O)c3cc4cc5ccccc5nc4s3)cc2)cc1OC
inactive: SR leukemia 98.6% | RPMI-8226 leukemia 99.4% | OVCAR-8 ovarian 111% | OVCAR-5 ovarian 96.8% | OVCAR-4 ovarian 97.1% | SK-OV-3 ovarian 106% | IGROV1 ovarian 81.8% | OVCAR-3 ovarian 95.5% | HS 578T breast 107% | NCI/ADR-RES ovarian 105%

CCCCCCNC(=O)Oc1ccc(/C(=C(\C)c2ccccc2)c2ccc(OCCN(CC)CC)cc2)cc1
inactive: RPMI-8226 leukemia 22.1% | OVCAR-8 ovarian 63.5% | OVCAR-5 ovarian 76.9% | OVCAR-4 ovarian 64.4% | SK-OV-3 ovarian 74.3% | IGROV1 ovarian 59.2% | OVCAR-3 ovarian 66.9% | HS 578T breast 36.4% | NCI/ADR-RES ovarian 70.6%
active: SR leukemia 1.65%

CCOC(=O)c1cnc2ccc(OC)cc2c1Nc1cccc(S(=O)(=O)NC)c1
inactive: SR leukemia 95.6% | RPMI-8226 leukemia 51.6% | OVCAR-8 ovarian 100% | OVCAR-5 ovarian 102% | OVCAR-4 ovarian 104% | SK-OV-3 ovarian 113% | IGROV1 ovarian 113% | OVCAR-3 ovarian 103% | HS 578T breast 52.3% | NCI/ADR-RES ovarian 90%

CCN(CC)c1ccc(/C=C/C2=[N+](C)c3ccccc3C2(C)C)cc1
inactive: SR leukemia 28.1% | OVCAR-8 ovarian 24.7% | OVCAR-5 ovarian 34.7% | OVCAR-4 ovarian 40.6% | IGROV1 ovarian 18.6% | HS 578T breast 27% | NCI/ADR-RES ovarian 84.8%
active: RPMI-8226 leukemia -20.9% | SK-OV-3 ovarian -0.178% | OVCAR-3 ovarian 5.97%

COc1ccc(-c2cnoc2-c2cc(OC)c3c(c2)OCCO3)cc1
active: SR leukemia 3.75% | RPMI-8226 leukemia -8.88% | OVCAR-8 ovarian 9.43% | OVCAR-3 ovarian -18.6% | NCI/ADR-RES ovarian 3.01%
inactive: OVCAR-5 ovarian 31.9% | OVCAR-4 ovarian 50.4% | SK-OV-3 ovarian 11.7% | IGROV1 ovarian 29.2% | HS 578T breast 45.7%

O=C1/C(=C/c2ccc(Cl)cc2Cl)CN(S(=O)(=O)c2ccccc2)C/C1=C\c1ccc(Cl)cc1Cl
active: SR leukemia -11.6% | RPMI-8226 leukemia -21.9% | OVCAR-5 ovarian -3.2% | IGROV1 ovarian -24.3% | OVCAR-3 ovarian -36.4%
inactive: OVCAR-8 ovarian 13.6% | OVCAR-4 ovarian 22.6% | SK-OV-3 ovarian 44.7% | HS 578T breast 37.9% | NCI/ADR-RES ovarian 20.5%

CCC(c1ccccc1)C(CC)c1ccc(O)c(O)c1 (stereo not given)
inactive: SR leukemia 55.3% | RPMI-8226 leukemia 102% | OVCAR-8 ovarian 102% | OVCAR-5 ovarian 115% | OVCAR-4 ovarian 82.4% | SK-OV-3 ovarian 112% | IGROV1 ovarian 96.5% | OVCAR-3 ovarian 86% | HS 578T breast 87.1% | NCI/ADR-RES ovarian 96.1%

CN1CCN(Cc2ccc(NC(=O)c3[nH]ncc3Nc3ncnc4[nH]ccc34)cc2)CC1
active: SR leukemia -17% | RPMI-8226 leukemia -10.4% | OVCAR-8 ovarian 6.62% | OVCAR-4 ovarian -21.7% | OVCAR-3 ovarian -57.6% | HS 578T breast -3.22%
inactive: OVCAR-5 ovarian 11.6% | SK-OV-3 ovarian 18.5% | IGROV1 ovarian 16.4% | NCI/ADR-RES ovarian 71.2%

C=C1CC2(OC1=O)C(=O)N(CCCCCCCN1C(=O)C3(CC(=C)C(=O)O3)c3ccccc31)c1ccccc12 (stereo not given)
active: SR leukemia 3.28% | RPMI-8226 leukemia -28.1% | OVCAR-8 ovarian 9.09% | OVCAR-3 ovarian 3.44%
inactive: OVCAR-5 ovarian 45.1% | OVCAR-4 ovarian 10.2% | SK-OV-3 ovarian 112% | IGROV1 ovarian 10.5% | HS 578T breast 62.3% | NCI/ADR-RES ovarian 32.6%
